This note sets out measurements from PubChem BioAssay (NCATS).

Several values for one entry are separate records, joined by “and”; a condition that tells them apart may be missing. Identical values can stand only once. Inconclusive results are not listed. Values without a mark were called inactive. Activity calls are given as the source filed them. Calls come from the whole dose curve; as a rule, active = well fitted inhibition curve with a large enough effect; inconclusive = small, poorly fitted or top-dose-only effect; inactive = flat fitted curve, though single readings scatter. Positions of bridges follow the written chain, without caps; N, C: chain ends. Non-standard residues stand in square brackets, D forms with d. Residues, ends and D or L forms follow the SMILES beside them. ξ: configuration not given here. *: point of attachment. Octanoyl(6-Me) = CCC(C)CCCCC(=O)*; ξThr(3R) = C[C@@H](O)C(N)C(=O)O; dDab = NCC[C@@H](N)C(=O)O; Dab = NCC[C@H](N)C(=O)O
% is set by controls: 0 for no effect and ±100 for the full control effect; potency is the fitted concentration of half-maximal effect.

This assay has as its system NIH3T3. As to the kind of experiment: Cytotoxic Profiling of Annotated Libraries Using Quantitative High-Throughput Screening (AID 1296008). Note: nearly all actives have a fitted effect of over 60% in size. The settings on record: Five cell lines viability, CellTiter-Glo ATP luminescence, 48-72 h; max response: active compounds read low. The essentials:
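Cells exposed to compounds for 48 or 72 hr at 37 degrees Celsius. Viability read as ATP-coupled luminescence with CellTiter-Glo after 10 min at room temperature.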
As to `FC(F)c1nc2ccccc2n1-c1nc(N2CCOCC2)nc(N2CCOCC2)n1`, the Potency is 662 nM (active) and 1.64 µM (active).
With `CON=C(C(=O)N[C@@H]1C(=O)N2C(C(=O)O)=C(CSC(=O)c3ccco3)CS[C@H]12)c1csc(N)n1`, the max response is -6.35%.
Consider `C[C@@H]1[C@H](C)CC[C@]2(C(=O)O)CC[C@]3(C)C(=CC[C@@H]4[C@@]5(C)C[C@@H](O)[C@H](O)[C@@](C)(CO)[C@H]5CC[C@]43C)[C@@H]12`, for which the molecule was called inactive.
For `Nc1ccn(C2CO[C@H](CO)O2)c(=O)n1` (stereo partly drawn), the max response was -8.89%.
The same measure, in the same setting: in the case of `O=C(CN1C(=O)C2(CCCC2)NC[C@H]1c1cc(F)cc(F)c1)Nc1ccc2c(c1)C[C@@]1(C2)C(=O)Nc2ncccc21` it was -4.62%.
Take `Nc1nc(=O)n([C@H]2C[C@H](O)[C@@H](CO)O2)cc1F`: the Potency is 8.3 nM (active).
As for `CCC(C)CCCCC(=O)N[C@@H](CCN)C(=O)NC(C(=O)N[C@H](CCN)C(=O)N[C@@H]1CCNC(=O)C([C@@H](C)O)NC(=O)[C@@H](CCN)NC(=O)[C@@H](CCN)NC(=O)[C@@H](CC(C)C)NC(=O)[C@H](Cc2ccccc2)NC(=O)[C@H](CCN)NC1=O)[C@@H](C)O` (stereo partly drawn) ({Octanoyl(6-Me)}-[Dab][ξThr(3R)][dDab][dDab][Dab]F[dL][dDab][dDab][ξThr(3R)]; lactam 4-C), the call was inactive.
For `CN[C@H]1[C@@H](O)[C@@H]2O[C@@H]3O[C@H](C)CC(=O)[C@]3(O)O[C@@H]2[C@@H](NC)[C@H]1O`, the max response is 4.68%.
On the same count and under the same terms, the value for `O=C1c2c(O)cccc2[C@@H]([C@@H]2O[C@H](CO)[C@@H](O)[C@H](O)[C@H]2O)c2cc(CO)cc(O)c21` was 4.49%.
The same measure, in the same setting: in the case of `CC(=O)N[C@@H]1[C@H](O[C@@H]2c3ccc(c(Cl)c3)Oc3cc4cc(c3O[C@H]3O[C@H](CO)[C@@H](O)[C@H](O)[C@H]3NC(=O)CCCCCCCC(C)C)Oc3ccc(cc3Cl)C[C@H]3NC(=O)[C@H](N)c5ccc(O)c(c5)Oc5cc(O)cc(c5)[C@H](NC3=O)C(=O)N[C@H]4C(=O)N[C@H]3C(=O)N[C@@H]2C(=O)N[C@@H](C(=O)O)c2cc(O)cc(O[C@H]4O[C@H](CO)[C@@H](O)[C@H](O)[C@H]4O)c2-c2cc3ccc2O)O[C@H](CO)[C@@H](O)[C@@H]1O` it was 4.41%; in that of `O=c1ccn([C@@H]2O[C@H](CO)[C@H](O)[C@@H]2F)c(=O)[nH]1`, 2.94%.
Same read-out and setting: in the case of `CON=C(C(=O)N[C@@H]1C(=O)N2C(C(=O)O)=C(Cn3ccc(=N)n3CCO)CS[C@H]12)c1csc(N)n1` it was 1.39%.
For `O=C(C=Cc1ccc(CN(CCO)CCc2c[nH]c3ccccc23)cc1)NO`, the Potency is 1050 nM (active).
As for `C[C@H](NC(=O)C(C#N)=Cc1cccc(Br)n1)c1ccccc1`, the Potency was 9350 nM (active).
`COc1cc([C@@H]2c3cc4c(cc3[C@@H](O[C@@H]3O[C@@H]5CO[C@@H](c6cccs6)O[C@@H]5[C@H](O)[C@@H]3O)[C@H]3COC(=O)[C@H]23)OCO4)cc(OC)c1O`: the Potency was 132 nM (active).
On the same count and under the same terms, the value for `C=CCNC1=C2C[C@@H](C)C[C@H](OC)[C@@H](O)[C@@H](C)C=C(C)[C@H](OC(N)=O)[C@@H](OC)C=CC=C(C)C(=O)NC(=CC1=O)C2=O` was 526 nM (active); that for `CCOC(=O)N1CCN([N+]([O-])=NOc2ccc([N+](=O)[O-])cc2[N+](=O)[O-])CC1` was 9350 nM (active).
The same measure, in the same setting: the value for `COc1cccc2c1C(=O)c1c(O)c3c(c(O)c1C2=O)C[C@@](O)(C(C)=O)C[C@H]3O[C@H]1C[C@H](N)[C@H](O)[C@H](C)O1` was 209 nM (active).
For `C=CC1=C(C(=O)O)N2C(=O)[C@@H](NC(=O)C(=NO)c3csc(N)n3)[C@H]2SC1`, the molecule was called inactive.
`O=C(O)CCCCCC(=O)NN=C1CCCC1`: the max response was 3.56%.
Regarding `Cc1ncc(-c2ccnc(Nc3ccc(S(C)(=O)=O)cc3)n2)n1C(C)C`, the Potency was 13200 nM (active).
As for `CC[C@H]1OC(=O)[C@H](C)[C@@H](O[C@H]2C[C@@](C)(OC)[C@@H](O)[C@H](C)O2)[C@H](C)[C@@H](O[C@@H]2O[C@H](C)C[C@H](N(C)C)[C@@H]2O)[C@](C)(OC)C[C@@H](C)C(=O)[C@H](C)[C@@H](O)[C@]1(C)O`, the molecule was classed as inactive.
As for `C=C(C)[C@@H]1CC[C@]2(C(=O)O)CC[C@]3(C)[C@H](CC[C@@H]4[C@@]5(C)CC[C@H](O)C(C)(C)[C@@H]5CC[C@]43C)[C@@H]12`, the max response was 0.0342%.
